Measurements as given in the antibiotic and cytotoxicity screens of Wong et al. (2023).
The campaign covered roughly 39,000 compounds. About 500 (1.3%) were called active. Many of the other results were omitted from the sample, so actives are more common in it than they were.

These compounds were tested on S. aureus RN4220 (assay: growth inhibition call (relative growth <= 0.2)). Conditions: 50 µM.

| SMILES | growth inhibition call |
| --- | --- |
| C[C@H](CO)N1C[C@H](C)[C@@H](CN(C)C(=O)Nc2ccc(C(F)(F)F)cc2)OCc2cnnn2CCCC1=O | inactive |
| COc1ccc(NC(=O)N(C)C[C@H]2Oc3c(NC(=O)CCCCCC(=O)Nc4ccccc4N)cccc3C(=O)N([C@H](C)CO)C[C@@H]2C)cc1 | inactive |
| C[C@@H]1CN([C@@H](C)CO)C(=O)c2cc(NS(=O)(=O)c3ccc(Cl)cc3)ccc2O[C@@H](C)CCCCO[C@@H]1CN(C)Cc1ccccc1 | inactive |
| C=CC[C@H](CC(=O)NCCO)C(=O)N[C@H](COC(=O)[C@@H](CC=C)CC(=O)OC(C)(C)C)Cc1ccccc1 | inactive |
| CC(C)[C@@H](CS(=O)(=O)C(C)C)N1C(=O)[C@@](C)(CC(=O)O)C[C@H](c2cccc(Cl)c2)[C@H]1c1ccc(Cl)cc1 | inactive |
| C[C@H](CO)N1C[C@H](C)[C@H](CN(C)Cc2ccc(-c3ccccc3)cc2)Oc2c(NC(=O)C3CC3)cccc2C1=O | inactive |
| CC1(C)SC2C(N3C(=O)C(c4ccccc4)NC3(C)C)C(=O)N2C1C(=O)[O-].[K+] (configuration not stated) | active |
| O=C(NN=Cc1ccc([N+](=O)[O-])o1)c1ccc(O)cc1 | inactive |
| Cc1noc(C)c1NC(=O)Nc1ccc2c(c1)C(=O)N([C@@H](C)CO)C[C@H](C)[C@@H](CN(C)C(=O)Nc1ccc(C(F)(F)F)cc1)O2 | inactive |
| O=C(C[C@@H]1CC[C@H]2[C@@H](COC[C@@H](O)CN2S(=O)(=O)c2ccc(Cl)cc2)O1)NCC1CCCCC1 | active |
| C[C@@H]1CCCCO[C@@H](CN(C)Cc2ccncc2)[C@@H](C)CN([C@@H](C)CO)C(=O)c2cc(NC(=O)Nc3ccc4c(c3)OCO4)ccc2O1 | inactive |
| COc1ccc(C[C@H](N)C(=O)N[C@H]2[C@@H](O)[C@H](n3cnc4c(N(C)C)ncnc43)O[C@@H]2CO)cc1 | active |
| O=C1CN(N=Cc2ccc(-c3ccc([N+](=O)[O-])cc3)o2)C(=O)[N-]1.[Na+] | inactive |
| CCC1OC(=O)C(C)C(OC2CC(C)(OC)C(O)C(C)O2)C(C)C(OC2OC(C)CC(N(C)C)C2O)C(C)(O)CC(C)C(=O)C(C)C(O)C1(C)O.CCCCCCCCCCCCCCCCCC(=O)O (configuration not stated) | inactive |
| CCC(=C(c1ccccc1)c1ccc(OCCN(C)C)cc1)c1ccccc1.O=C(O)CC(O)(CC(=O)O)C(=O)O | active |
| Cc1cc(O)cc(=O)[nH]1 | inactive |
| O=C(C[C@@H]1CC[C@H]2[C@@H](COC[C@H](O)CN2C(=O)Nc2ccc(Cl)c(Cl)c2)O1)NCc1ccc(Cl)c(Cl)c1 | active |
| CC1=C(C(=O)O)N2C(=O)[C@@H](NC(=O)[C@H](N)c3ccc(O)cc3)[C@H]2SC1 | active |
| C[C@@H]1CCCCO[C@H](CN(C)C(=O)CCCN(C)C)[C@H](C)CN([C@@H](C)CO)C(=O)c2cc(NC(=O)Nc3cccc4ccccc34)ccc2O1 | inactive |
| COc1ccc(S(=O)(=O)N(C)C[C@@H]2Oc3ccc(NC(=O)Nc4cccc5ccccc45)cc3C(=O)N([C@@H](C)CO)C[C@@H]2C)cc1 | inactive |
| C[C@H]1CN([C@@H](C)CO)C(=O)c2cc(C#CC3(O)CCCC3)cnc2O[C@@H]1CN(C)S(C)(=O)=O | inactive |
| Cc1ccc(S[C@]2(C(=O)NC3CC3)CC(=O)N(Cc3ccccc3C(F)(F)F)[C@@H]2c2ccc(CO)cc2I)cc1 | inactive |
| COCC(=O)Nc1ccc2c(c1)C(=O)N(C)C[C@@H](OC)[C@H](C)CN(Cc1cccc(F)c1)[C@H](C)CO2 | inactive |
| C[C@H]1CCCC[C@]12NC(=O)NC2=O | inactive |

| SMILES | growth inhibition call |
| --- | --- |
| C[C@H]1CN([C@@H](C)CO)C(=O)c2cccc(NC(=O)c3cnccn3)c2O[C@@H]1CN(C)Cc1ccncc1 | inactive |
| C[C@@H]1CN([C@@H](C)CO)C(=O)CCCn2nncc2CO[C@H]1CN(C)C(=O)Nc1cccc(C(F)(F)F)c1 | inactive |
| COc1cc(C(=O)NS(=O)(=O)c2ccccc2C)ccc1Cc1cn(C)c2ccc(NC(=O)OC3CCCC3)cc12 | active |
| Cc1cc2nc3ccc(N(C)C)cc3[s+]c2cc1N.[Cl-] | inactive |
| C[C@@H]1CN([C@H](C)CO)C(=O)Cc2cc(NC(=O)CCC(F)(F)F)ccc2O[C@H]1CN(C)S(=O)(=O)c1cn(C)cn1 | inactive |
| COc1ccc(O)cc1 | inactive |
| O=C(C[C@H]1CC[C@H]2[C@@H](COC[C@@H](O)CN2C(=O)c2ccncc2)O1)NC1CCC1 | inactive |
| C[C@H]1CN([C@@H](C)CO)C(=O)c2cccc(NS(=O)(=O)c3cn(C)cn3)c2O[C@@H]1CN(C)Cc1ccc(C(=O)Nc2ccccc2N)cc1 | inactive |
| C[C@H]1CN([C@@H](C)CO)C(=O)Cc2cc(NC(=O)Cn3cnnn3)ccc2O[C@H]1CN(C)C(=O)Nc1ccccc1 | inactive |
| C[C@@H]1CN([C@@H](C)CO)C(=O)c2cc(NS(C)(=O)=O)ccc2O[C@@H](C)CCCCO[C@H]1CN(C)S(=O)(=O)c1cn(C)cn1 | inactive |
| CCOC(=O)c1ccc(N2NC(=O)/C(=C/c3ccc([N+](=O)[O-])o3)C2=O)cc1 | inactive |
| CN(C)c1ccc(O)c2c1C[C@H]1C[C@H]3[C@H](N(C)C)C(=O)[C@@H](C(N)=O)C(=O)[C@@]3(O)C(=O)[C@H]1C2=O | active |
| CC(C)NC(=O)N(C)C[C@@H]1Oc2ccc(NC(=O)C3CCCCC3)cc2CC(=O)N([C@H](C)CO)C[C@H]1C | inactive |
| COC(=O)/C=C/c1cn([C@H]2OC[C@@H](CO)[C@@H]2O)c(=O)[nH]c1=O | inactive |
| CS(=O)(=O)N1CCC2(CC1)OCCO2 | inactive |
| Cc1ccc(C(=O)N(CCCN)[C@@H](c2nc3cc(Cl)ccc3c(=O)n2Cc2ccccc2)C(C)C)cc1 | active |
| C[C@H](CO)N1C[C@H](C)[C@H](CN(C)C(=O)CCC(F)(F)F)OCCCC[C@H](C)Oc2ccc(NC(=O)C3CCCCC3)cc2C1=O | inactive |
| C[C@@H]1CCCCO[C@@H](CN(C)Cc2ccccc2)[C@@H](C)CN([C@@H](C)CO)C(=O)c2cc(NS(=O)(=O)c3ccc(F)cc3)ccc2O1 | inactive |
| C[C@@H]1CCCCO[C@@H](CN(C)Cc2ccccc2)[C@H](C)CN([C@H](C)CO)C(=O)c2cc(NC(=O)Nc3ccccc3)ccc2O1 | inactive |
| O=C(O)c1ccccc1-c1ccco1 | inactive |
| O=C(C[C@@H]1C[C@H]2c3cc(NS(=O)(=O)c4ccc(F)cc4)ccc3O[C@H]2[C@@H](CO)O1)NCc1ccc(Oc2ccccc2)cc1 | inactive |
| CO/N=C(\C(=O)N[C@@H]1C(=O)N2C(C(=O)O)=C(CSc3nnnn3C)CS[C@H]12)c1csc(N)n1 | inactive |
| C[C@@H]1CN([C@@H](C)CO)C(=O)Cc2cc(NS(=O)(=O)c3ccc(Cl)cc3)ccc2O[C@@H]1CN(C)C(=O)Nc1ccc(C(F)(F)F)cc1 | inactive |
| O=C(O)c1cn(C2CC2)c2cc(N3CCNCC3)c(F)cc2c1=O | inactive |

| SMILES | growth inhibition call |
| --- | --- |
| Cc1ccc(C)c(OCCCC(C)(C)C(=O)O)c1 | inactive |
| CC1=C(C(=O)O)N2C(=O)[C@@H](NC(=O)[C@@H](N)c3ccccc3)[C@H]2SC1 | inactive |
| CCOC(=O)c1cc2c(c(-c3cccc(Br)c3)n1)[C@@H](CCO[Si](C)(C)C(C)(C)C)N(S(=O)(=O)C(C)(C)C)C2 | inactive |
| Cc1sc(Nc2ccccc2)nc1-c1ccc(Cl)cc1 | inactive |
| Cc1cc(C)cc(C(=O)N(C)[C@H](Cc2ccc(-c3ccccc3)cc2)C(=O)N[C@@H](Cc2c[nH]c3ccccc23)C(=O)O)c1 | active |
| Cc1ccc(S(=O)(=O)N(C)C[C@@H]2OCCCC[C@H](C)Oc3ccc(NC(=O)c4ccccc4)cc3C(=O)N([C@@H](C)CO)C[C@H]2C)cc1 | inactive |
| C[C@@H]1CCCCO[C@H](CN(C)C(=O)Nc2cccc3ccccc23)[C@@H](C)CN([C@@H](C)CO)C(=O)c2cc(NC(=O)Nc3ccc(F)cc3)ccc2O1 | inactive |
| Cc1noc(C)c1NC(=O)Nc1ccc2c(c1)C(=O)N([C@@H](C)CO)C[C@@H](C)[C@H](CN(C)C(=O)Nc1ccc(C(F)(F)F)cc1)O2 | inactive |
| C[C@H]1CN([C@@H](C)CO)C(=O)c2cccc(NC(=O)Nc3ccc4c(c3)OCO4)c2O[C@@H]1CN(C)C(=O)Nc1ccc(C(F)(F)F)cc1 | inactive |
| Cc1ccc(S(=O)(=O)Nc2ccc3c(c2)CC(=O)N([C@@H](C)CO)C[C@@H](C)[C@@H](CN(C)CC2CC2)O3)cc1 | inactive |
| Cc1ccc(CNS(=O)(=O)N(C)C)cc1 | inactive |
| Cc1onc(-c2ccccc2)c1CN | inactive |
| COc1ccccc1CNC(=O)C[C@@H]1CC[C@@H]2[C@H](COC[C@H](O)CN2C(=O)Nc2ccc(Cl)cc2)O1 | inactive |
| C[C@H]1CN([C@@H](C)CO)C(=O)CCCn2cc(nn2)CO[C@@H]1CN(C)C(=O)Nc1ccc(C(F)(F)F)cc1 | inactive |
| CO[C@@H]1CC[C@@H]2[C@H]1OCCN2C(=O)N(C)C | inactive |
| CN1CCN(C(=O)C[C@H]2CC[C@H]3[C@@H](COc4ccc(NC(=O)c5cscn5)cc4C(=O)N3C)O2)CC1 | inactive |
| CC(=O)OCC1=C(C(=O)[O-])N2C(=O)C(NC(=O)Cc3cccs3)C2SC1.[Na+] (configuration not stated) | active |
| Cn1cnc(CCNC(=O)C[C@@H]2CC[C@H]3[C@@H](COC[C@H](O)CN3C(=O)Nc3ccc(Cl)cc3)O2)c1 | inactive |
| O=C(NO)c1ccc(C(=O)N/N=C/[C@H](O)[C@@H](O)[C@H](O)CO)cc1 | inactive |
| C[C@@H]1CN([C@H](C)CO)C(=O)CCCn2nncc2CO[C@H]1CN(C)C(=O)Nc1ccc(C(F)(F)F)cc1 | active |
| NCC[C@H]1CC[C@@H](NC(=O)Nc2ccc(F)cc2)[C@@H](CO)O1 | inactive |
| C[C@H](CO)N1C[C@H](C)[C@@H](CN(C)C(=O)Nc2cccc3ccccc23)Oc2c(NC(=O)Nc3ccc(C(F)(F)F)cc3)cccc2C1=O | active |
| C[C@H](CO)N1C[C@H](C)[C@@H](CN(C)Cc2ccc(-c3ccccc3)cc2)Oc2c(NC(=O)c3ccncc3)cccc2C1=O | inactive |
| COc1ccc2c3c([nH]c2c1)[C@H](CO)N(Cc1ccc(cc1)Cl)C[C@]13CCN(CCc2ccccc2)CC1 | inactive |
